40 molecules from PubChem BioAssay (Tox21) can be followed below.

Results filed as inconclusive are left out. A call without a number means that no potency is given here. A structure can be active in one record and inactive in another. Active and inactive are the calls of the source. Calls follow the shape of the dose curve; as a rule, active = well fitted activation curve with a large enough effect in the repeat runs; inconclusive = weak or mixed curves; inactive = flat fitted curve, though single readings scatter.
Potency is read from the fitted curve at half-maximal effect.

The nature of this test: Caspase-3/7 induction in HepG2 cells by small molecules, qHTS assay (AID 1346978). Also: nearly all actives have a fitted effect of over 15% in size. The settings on record: HepG2 caspase-3/7 activation, Caspase-Glo luminescence, 17 h; series mostly up to 92.4 µM; caspase activation: at the top concentration. From the text: National Center for Advancing Translational Sciences [NCATS] NIH Chemical Genomics Center [NCGC] U.S. Environmental Protection Agency [EPA] National Institutes of Environmental Health Sciences [NIEHS] National Toxicology Program [NTP] Assay overview: Apoptosis is a process of programmed cell death and plays a central role in the development of multicellular organisms. It is a highly regulated process and induces cell death by activating caspases, which are the members of cysteine aspartic acid-specific protease (caspase) family. Caspases involved in apoptosis are classified by their mechanism of action as initiator caspases (caspase-2, -8, -9 and -10) and executioner caspases (caspase-3, -6, and -7). Inhibition of apoptosis results in number of cancers, autoimmune diseases, inflammatory diseases and viral infection. To identify small molecule compounds that induce apoptosis, a homogeneous, luminescent Caspase-Glo 3/7 assay was used. Wild type HepG2 cells were used to screen Tox21 libraries for identifying caspase-3/7 activity inducers.
Assay Protocol Summary: HepG2 cells were dispensed at 2,000 per well in 5uL of culture medium into white solid bottom 1536-well plates (Corning Life Sciences, Corning, NY) using a Multidrop Combi (Thermo Scientific, Waltham, MA) dispenser. The assay plates were incubated at 37 C and 5% CO2 for 5hr, and then 23nL of compounds dissolved in DMSO and positive control were transferred using a Pintool station (Wako, San Diego, CA). The assay plates were incubated at 37C and 5% CO2 for 17hr. For caspase-3/7 activity read, 4uL of Caspase-Glo 3/7 reagent (Promega Corporation, Madison, WI) was added to each well of the assay plates using Flying Reagent Dispenser (FRD, Aurora Discovery, San Diego, CA) and incubated the assay plates at room temperature for 30min. The luminescence signal was quantified using a ViewLux plate reader (Perkin Elmer, Shelton, CT).
With `CC(C)(C#N)c1cc(Cn2cncn2)cc(C(C)(C)C#N)c1`, the Potency entry was “inactive”.

In the case of `CSc1ccc(Cl)cc1`, the Potency result was “inactive”.

With `COC(=O)c1cccnc1`, the Potency result is “inactive”.

As for `CCCCCCCCCCCCCCCCO`, the Potency result was “inactive”.

For the molecule `CC(C)OC(=O)COc1ccc(Cl)cc1Cl`, the Potency result was “inactive”.

Consider `CC(C)OP(=O)(CP(=O)(OC(C)C)OC(C)C)OC(C)C`, for which the Potency result was “inactive”.

As to `Cc1ccc2ncccc2c1`, the Potency entry is “inactive”.

As to `C=CC[N+](C)(C)CC=C`, the Potency result is “inactive”.

`O=C(O)CCCCCCCCC(=O)O`: the Potency entry was “inactive”.

For `C[C@]12CCC(=O)C=C1CC[C@@H]1[C@@H]2[C@@H](O)C[C@@]2(C)[C@H]1CC[C@]2(O)C(=O)CO`, the Potency result was “inactive”.

In the case of `Cc1ccc(C(C)C)c(O)c1`, the Potency result is “inactive”.

`COc1ccc(C)cc1N`: the “caspase activation” value is 1.54% (inactive).

As for `CC(C)c1cccc(C(C)C)c1`, the Potency result was “inactive”.

`CC1(C)OC[C@@H]2O[C@@]3(C(=O)O)OC(C)(C)O[C@H]3[C@@H]2O1`: the Potency result was “inactive”.

Turning to `CCCCCCCCCCN`, the Potency entry was “inactive”.

On to `NCCCCCCN`, for which the Potency result was “inactive”.

Turning to `O=[N+]([O-])c1ccc2nc[nH]c2c1`, the Potency result was “inactive”.

Consider `C=C(C)[C@H]1CC=C(C)C(=O)C1`, for which the Potency entry was “inactive”.

As for `O=C1C(c2[nH]c3ccccc3c2O)=Nc2ccccc21`, the Potency entry is “inactive”.

For `O=C(O)Cn1c(=O)n(Cc2ccc(Br)cc2F)c(=O)c2ccc(Cl)cc21`, the Potency entry was “inactive”.

With `CCNC(=S)NCC`, the Potency result is “inactive”.

With `C=CC(C)CCCC(C)(C)O` (stereo not given), the Potency result was “inactive”.

As to `C[Si]1(C)O[Si](C)(C)O[Si](C)(C)O[Si](C)(C)O1`, the Potency result was “inactive”.

Consider `CCCCCCCCCCCC(=O)OC`, for which the Potency result is “inactive”.

As for `N#Cc1ccccc1`, the Potency result is “inactive”.

As for `CCc1ccccc1CC`, the Potency entry was “inactive”.

Take `CN/C(=C\[N+](=O)[O-])NCCSCc1csc(CN(C)C)n1`: the Potency result is “inactive”.

With `O=C(O)c1ccc(C(=O)O)c(C(=O)O)c1`, the Potency entry is “inactive”.

`O=S(=O)(O)c1ccccc1`: the Potency result was “inactive”.

In the case of `CCCCCCCC=O`, the Potency result is “inactive”.

For `COc1ccc([N+](=O)[O-])cc1N`, the Potency result is “inactive”.

`COc1ccc(OC)cc1`: the Potency entry is “inactive”.

Turning to `CC(=O)OCc1ccco1`, the Potency is 60.8 µM (active) and inactive.

`CCCCCCCCCCCCCCCC(=O)OC(C)C`: the Potency result was “inactive”.

With `CC(CCO)CC(C)(C)C` (stereo not given), the Potency result was “inactive”.

With `CCCCOC(=O)c1ccc(N)cc1`, the Potency entry is “inactive”.

On to `Nc1nc(N)nc(-c2ccccc2)n1`, for which the Potency entry is “inactive”.

Regarding `O=C1c2ccccc2CCc2ccccc21`, the Potency entry was “inactive”.

Consider `COCCOC(=O)c1ccccc1C(=O)OCCOC`, for which the “caspase activation” value was -1.62% (inactive).

As for `CC(=O)CC(C)(C)O`, the Potency result is “inactive”.
